Data reported in PubChem BioAssay.
Values joined by “and” are separate entries in the source; they are usually repeats but may differ in a detail not shown here. Identical values can stand only once. Unmarked numbers belong to inactive results. Active and inactive are the calls of the source.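 Rule for the calls: active = thallium flux through the channel raised or lowered by more than 3 SD from vehicle-only wells, actives on both sides; inactive = the rest.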

Experiments:
Test in all cases: BK channel mutant inhibitors and activators – cell-based, U2OS BacMam, thallium flux, beta subunits, selectivity assay, profiling panel (AID 1259406);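 note: initial slope of Thallos dye fluorescence rise after thallium is added; log ratio against the mean of 0.3% DMSO vehicle wells on the same plate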
F380Y/beta2Delta = settings: U2OS BacMam BK variants, at 30 µM
F380Y/beta4 = settings: U2OS BacMam BK variants, at 30 µM
[1] = biological target: Calcium-activated potassium channel subunit alpha-1 (Homo sapiens) + Leucine-rich repeat-containing protein 26 (Homo sapiens) (UniProt Q12791+Q2I0M4); settings: U2OS BacMam BK variants, F380Y/Slo1WT/gamma1, at 30 µM
Sequence of Calcium-activated potassium channel subunit alpha-1 (Homo sapiens) + Leucine-rich repeat-containing protein 26 (Homo sapiens) (Q2I0M4 whole entry, looked up, one chain of several): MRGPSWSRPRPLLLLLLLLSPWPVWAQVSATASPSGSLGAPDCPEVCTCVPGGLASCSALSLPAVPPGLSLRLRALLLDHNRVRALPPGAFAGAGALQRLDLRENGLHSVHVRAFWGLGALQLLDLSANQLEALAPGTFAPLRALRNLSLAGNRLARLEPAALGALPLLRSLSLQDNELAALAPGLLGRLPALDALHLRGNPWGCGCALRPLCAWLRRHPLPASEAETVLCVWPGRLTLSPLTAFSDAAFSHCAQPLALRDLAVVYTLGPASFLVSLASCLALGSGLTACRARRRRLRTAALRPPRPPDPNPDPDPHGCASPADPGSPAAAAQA

R275C = settings: U2OS BacMam BK variants, at 30 µM
R275C/beta1 = settings: U2OS BacMam BK variants, at 30 µM
R275C/beta2Delta = settings: U2OS BacMam BK variants, at 30 µM
R275C/beta4 = settings: U2OS BacMam BK variants, at 30 µM
R275C/Slo1WT/beta2 = settings: U2OS BacMam BK variants, at 30 µM

SMILES	log fold change Tl+ flux (F380Y/beta2Delta)	log fold change Tl+ flux (F380Y/beta4)	log fold change Tl+ flux [1]	log fold change Tl+ flux (R275C)	log fold change Tl+ flux (R275C/beta1)	log fold change Tl+ flux (R275C/beta2Delta)	log fold change Tl+ flux (R275C/beta4)	log fold change Tl+ flux (R275C/Slo1WT/beta2)
COc1ccc(C2CNC(=O)C2)cc1OC1CCCC1 (centres undefined)	-0.0248	-0.115 (active)	-0.000443	0.0314	0.031	-0.00816	0.0303	0.00671
CC(C)(C)NC(=O)[C@H]1CC[C@H]2[C@@H]3CC[C@H]4NC(=O)C=C[C@]4(C)[C@H]3CC[C@]12C	0.0468	0.00105	-0.00445	-0.0443	-0.0219	0.0533	0.00132	-0.0253
Clc1ccc2nsnc2c1NC1=NCCN1	-0.0575	-0.0136	0.00637	0.0392	0.0375	-0.063	0.0661	0.00517
Cc1nc2n(c(=O)c1CCN1CCC(c3noc4cc(F)ccc34)CC1)CCCC2	-0.0407	-0.0446	-0.0848	-0.134 (active)	-0.00526	-0.0361	-0.0132	0.0103
CCN(CC)CCNC(=O)c1cc(Cl)c(N)cc1OC	-0.0588	-0.0267	0.0156	0.0337	-0.0145	-0.0122	-0.0991	-0.0439
CN(C/C=C/C#CC(C)(C)C)Cc1cccc2ccccc12	-0.0506	-0.0252	0.0229	-0.0273	-0.3 (active)	-0.238 (active)	-0.00168	0.012
Oc1ccc(C2CNCCc3c2cc(O)c(O)c3Cl)cc1 (centres undefined)	0.057	0.0586	0.0552	-0.0214	0.0235	0.0656	0.0211	0.0233
NS(=O)(=O)Cc1noc2ccccc12	-0.0343	-0.0562	0.00637	-0.021	0.0189	-0.0477	0.00838	-0.0027
O=C1CC2(CCCC2)CC(=O)N1CCCCN1CCN(c2ncccn2)CC1	0.0619	0.0587	0.00932	0.00417	0.0329	-0.0367	0.0017	-0.02
C[C@H](NC(CCc1ccccc1)C(=O)O)C(=O)N1CCC[C@H]1C(=O)O (some centres undefined)	0.0235	0.0162	-0.0317	-0.0419	0.0208	0.0297	0.0258	0.0874 (active)
CC(=O)OCC(=O)NCCCOc1cccc(CN2CCCCC2)c1	0.000408	-0.0388	-0.00356	-0.0635	0.00812	0.0201	-0.00407	0.00881
CCCOc1ccc(C(=O)OCCN(CC)CC)cc1N	0.0489	0.0262	0.00339	0.0442	-0.0232	0.0224	0.00943	-0.0584
COC(=O)CCc1ccc(OCC(O)CNC(C)C)cc1 (centres undefined)	0.0184	-0.0155	-0.00535	-0.0168	0.0198	0.0115	0.0115	0.0231
OCCOCCN1CCN(C2=Nc3ccccc3Sc3ccccc32)CC1	0.0505	0.186 (active)	0.0336	-0.011	0.15 (active)	0.106 (active)	0.142 (active)	-0.027
NCC1CCC(C(=O)Oc2ccc(CCC(=O)O)cc2)CC1 (centres undefined)	-0.0278	-0.00261	0.0182	-0.0458	0.036	0.00228	-0.0367	-0.00395
COC1=C(OC)C(=O)C(CCCCCCCCCCO)=C(C)C1=O	-0.557 (active)	-0.388 (active)	-0.413 (active)	-0.199 (active)	-0.0599	-0.151 (active)	-0.0932 (active)	-0.0534

SMILES	log fold change Tl+ flux (F380Y/beta2Delta)	log fold change Tl+ flux (F380Y/beta4)	log fold change Tl+ flux [1]	log fold change Tl+ flux (R275C)	log fold change Tl+ flux (R275C/beta1)	log fold change Tl+ flux (R275C/beta2Delta)	log fold change Tl+ flux (R275C/beta4)	log fold change Tl+ flux (R275C/Slo1WT/beta2)
Nc1nc(N)nc(-c2cc(Cl)ccc2Cl)n1	-0.0416	-0.00342	-0.0223	-0.0835	-0.0137	-0.0163	-0.0246	-0.0527
O=C(c1ccc(F)cc1)C1CCN(CCn2c(=S)[nH]c3ccccc3c2=O)CC1	-0.00369	0.0138	-0.000443	0.0338	-0.0174	-0.00339	-0.00101	0.0813 (active)
O=C1Nc2ccc(Cl)cc2[C@@](C#CC2CC2)(C(F)(F)F)O1	0.0472	0.0723	0.0446	-0.166 (active)	0.275 (active)	0.119 (active)	0.11 (active)	-0.0224
CCCc1c(OCCCCc2nn[nH]n2)ccc(C(C)=O)c1O	0.0962 (active)		0.186 (active)	0.0659	0.282 (active)	0.193 (active)		
COc1cc(OC)c(C(=O)CCCN2CCCC2)c(OC)c1	-0.00493	-0.0142	0.0079	0.0465	0.0151	0.0392	0.0301	0.0326
CC(C)NCC(O)COc1ccc(CCOCC2CC2)cc1 (centres undefined)	0.0281	0.0205	-0.00804	0.0179	0.00923	-0.0652	-0.0167	-0.00955
COc1cc2nc(N3CCN(C(=O)C4COc5ccccc5O4)CC3)nc(N)c2cc1OC (centres undefined)	-0.269 (active)	-0.235 (active)	-0.00742	-0.0618	0.0698	-0.0306	-0.0729	0.00736
CC(C)(C)NC(=O)[C@@H]1CN(Cc2cccnc2)CCN1C[C@@H](O)C[C@@H](Cc1ccccc1)C(=O)N[C@H]1c2ccccc2C[C@H]1O	-0.0728	-0.0768	0.0169	-0.0278	-0.00667	-0.0261	0.0581	0.101 (active)
O=C1c2cccc3c2[C@H](CCC3)CN1[C@@H]1CN2CCC1CC2	0.0262	0.0479	0.0044	-0.0177	-0.00783	0.00552	-0.0169	-0.0269
CCCN[C@H]1CCc2nc(N)sc2C1	0.0149 and -0.064	0.049	-0.0398 and 0.00679	-0.0132 and -0.0398	-0.0125 and -0.021	-0.0052 and -0.0245	0.000139	0.0182
CN(C)CCCSc1ccccc1NC(=O)/C=C/c1ccccc1	0.0654		0.0123	0.063	0.0477	0.0394		
CCOc1cc(N)c(Cl)cc1C(=O)NCC1CN(Cc2ccc(F)cc2)CCO1 (centres undefined)	0.0207	-0.0442	0.0207	-0.0128	0.0447	0.108 (active)	0.0132	0.00286
CC(=O)NS(=O)(=O)c1ccc(N)cc1	0.0558	0.0262	-0.0364	0.0168	-0.00538	-0.00501	-0.00232	0.00853
O=C(CCNNC(=O)c1ccncc1)NCc1ccccc1	-0.0162	0.0308	0.00963	-0.0947	-0.0338	0.038	0.0195	0.0406
Cc1ccc(NC(=O)c2ccc(CN3CCN(C)CC3)cc2)cc1Nc1nccc(-c2cccnc2)n1	0.0732		-0.0387	-0.00147	0.00665	0.0291		
